# Source: PubChem BioAssay AID1457 (National Center for Advancing Translational Sciences (NCATS), 2008)
# The whole screen tested about 210,000 compounds, of which about 730 (0.35%) were called active. Not shown: some 1% with an inconclusive outcome. Calls come from the whole dose curve; as a rule, active = well fitted inhibition curve with a large enough effect; inconclusive = small, poorly fitted or top-dose-only effect; inactive = no such curve, though single readings can be large or run the other way. The entries come from a sample that favours actives as a whole. A call without a number means that no potency is given here.
# Test: qHTS Assay for Identifying the Cell-Membrane Permeable IMPase Inhibitors: Potentiation with Lithium;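 note: IP1 builds up when IMPase is blocked and the TR-FRET signal falls; nearly all actives have a fitted effect of over 50% in size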
# Conditions: CHO-M1 cells, IP1 TR-FRET (IP-One), carbachol + lithium; series mostly up to 59.4 µM
# Procedure, shortened: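 Readout is a homogeneous TR-FRET IP1 immunoassay (Ex 320, Em 665 and 620), where raised cytosolic IP1 lowers signal. Cells were CHO-M1 treated 30 min at 37C with test compounds plus a little lithium; AC50 values came from Hill-equation fitting.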
# Potency is the fitted concentration of half-maximal effect.
row,SMILES,Potency
1,N#Cc1cccc(CS(=O)(=O)c2nnnn2-c2cc(C(F)(F)F)cc(C(F)(F)F)c2)c1,inactive
2,O=C1c2cccc3cccc(c23)C(=O)N1CCCCCc1n[nH]c(=S)o1,inactive
3,CSc1ncnc2sc(C)c(C)c12,inactive
4,COCCN1C(=O)N[C@@H](CCc2ccccc2)[C@H](C(C)=O)[C@H]1C,inactive
5,COc1ccc(-c2nc3c(c4c2C[C@H](c2ccccc2)OC4)CN(C(=O)c2cccnc2)CC3)c(C)c1,inactive
6,C=C(C(C)=O)C(O)c1cccs1 (stereo not given),inactive
7,CCCCS(=O)(=O)N1C2=NC(C(=O)OC)=C(C(=O)OC)[C@@H]3N(Cc4ccccc4)c4ccccc4[C@]23C[C@H]1C(=O)OC,inactive
8,S=c1nccc(-c2cc(Cl)sc2Cl)[nH]1,11.2 µM (active)
9,CCCCCCCC1=Cc2ccc(F)cc2C(C(C(=O)OC)C(=O)OC)N1C(=O)OC (stereo not given),inactive
10,Cc1nonc1NC(=O)CSc1nc2ccccc2cc1C#N,inactive
11,O=C(O)COc1ccc(-c2nccc(-c3cccs3)n2)cc1,10 µM (active)
12,CC(C)C1=CC2=CC[C@H]3[C@](C)(C(=O)O)CCC[C@]3(C)C2CC1 (stereo not given in full),inactive
13,COC(C)C(C(=O)OCC1=CCN2CC[C@H](O)[C@@H]12)C(C)C (stereo not given in full),inactive
14,CC(C)(Oc1ccc(C2CC2(Cl)Cl)cc1)C(=O)O (stereo not given),inactive
15,c1ccc2sc(SCCSc3nc4ccccc4s3)nc2c1,inactive
16,CC1=C2[C@@H](O)[C@H]([C@@H](C)C(=O)NCCC(C)C)CC[C@@]2(C)C=CC1=O,inactive
17,CCCCC/C=C\C/C=C\CCCCCCCCCC(=O)O,inactive
18,CC(C)c1cnc(NC(=O)Cc2ccccc2)s1,inactive
19,Nc1c(C(=O)NCc2ccccc2)sc2nc3c(cc12)C(=O)CCC3,inactive
20,Cc1ccc2cc(C#N)c(SCC(=O)NCC3CCCO3)nc2c1C (stereo not given),inactive
21,CC1=C(C/C=C(\C)CCCC(C)CCCC(C)CCCC(C)C)C(=O)c2ccccc2C1=O (stereo not given),inactive
22,Cc1ccccc1OC/C(O)=C(\C#N)c1nc2ccccc2[nH]1,12.6 µM (active)
23,C=CCNC(=O)CSc1nc2sc(C)c(C)c2c(=O)[nH]1,inactive

row,SMILES,Potency
1,C=CCC1CCC(=O)N2CCCC12 (stereo not given),inactive
2,O=C(c1ccco1)N1CCC2(CC1)CN(c1ncccn1)C2,inactive
3,COC(=O)C(C(=O)OC)C1c2ccccc2C=C(C2CC2)N1C(=O)OC (stereo not given),inactive
4,CC(=O)OC1C([N+]2(C)CCCCC2)C[C@H]2C3CC[C@H]4C[C@H](OC(C)=O)C([N+]5(C)CCCCC5)CC4(C)C3CCC12C (stereo not given in full),inactive
5,CC[C@@]12C=C(/C=C/c3ccccc3)[C@](CC)(C1)[C@H](c1ccccc1)CC2=O,inactive
6,CC(=O)Oc1ccc(NC(=O)CCC2CCCCC2)c(C(=O)O)c1,inactive
7,Cc1cc2oc(=O)cc(-c3ccccc3)c2c(C)c1-c1ccc(OC(F)(F)F)cc1,inactive
8,CCCCC[C@H](O)/C=C/[C@@H]1[C@@H](CC(=O)CCC(=O)O)[C@@H](O)C[C@H]1O,inactive
9,O=C(Nc1ccnc(-c2ccncc2)n1)c1cccs1,inactive
10,O=C(Nc1ccc(Sc2ccc(Br)cc2)cc1)c1ccco1,inactive
11,O=C(COC(=O)c1cccc(Br)c1)Nc1cccc2c1C(=O)c1ccccc1C2=O,11.2 µM (active)
12,COc1ccc(-c2nc3cnc(OC)nc3n(Cc3ccc(F)cc3)c2=O)cc1,5.62 µM (active)
13,O=C(CSc1nc2c(cnn2-c2ccc(F)cc2)c(=O)[nH]1)N1CCCCCC1,inactive
14,CSc1ccc(C#N)cc1NC(=O)c1cccc(Cl)c1,inactive
15,COc1cc(OC)c2c(c1)OC(=O)CC2c1cc(OC)c(OC)c(OC)c1 (stereo not given),inactive
16,COc1ccc(OC)c(-n2c(=S)[nH]c3cc(C(=O)N4CCCCC4)ccc3c2=O)c1,inactive
17,COc1cccc(-n2c(=S)[nH]c3c(oc4ccccc43)c2=O)c1,12.6 µM (active)
18,Cc1nc2cc(NC(=O)CSc3nc4c(C)cccc4cc3C#N)ccc2s1,11.2 µM (active)
19,CCN1C(=O)N[C@@H](c2ccccc2)[C@H](C(C)=O)[C@H]1C,inactive
20,COC(=O)CCCC1=CC2=CC(=O)C(C)(OC(=O)c3cccs3)C(=O)C2=CN1c1cccc(C#N)c1 (stereo not given),inactive
21,CCCCCCCC/C=C\CCCCCCCC(=O)NCC(=O)O,inactive
22,COC(=O)c1ccc(CSc2nc3ccccc3c(=O)n2-c2cccc(OC)c2)o1,inactive
23,OC[C@H]1O[C@@H](n2cnc3c(N[C@H]4CC5CCC4C5)ncnc32)[C@H](O)[C@@H]1O (stereo not given in full),inactive

row,SMILES,Potency
1,Cc1csc(-c2coc3cc(O[C@@H]4O[C@H](CO)[C@@H](O)[C@@H](O)[C@H]4O)ccc3c2=O)n1,inactive
2,C[C@@]12CCC(=O)C=C1CC[C@H]1C2[C@@H](O)C[C@]2(C)[C@@H]1CC[C@@]2(O)C(=O)COC(=O)C1CCCC1 (stereo not given in full),inactive
3,CCOC(=O)C1=C(C(=O)OCC)C(C(=O)OCC)N(S(=O)(=O)C(F)(F)F)c2ccccc21 (stereo not given),inactive
4,COC(=O)C1=C(C(=O)OC)[C@@H]2N(C)c3ccccc3[C@@]23C[C@@H](C(=O)OC)N(C(C)=O)C3=N1,inactive
5,N#Cc1ccccc1NC(=O)c1cccc(COc2ccc(Cl)cc2Cl)c1,8.91 µM (active)
6,CC/C=C\C/C=C\C/C=C\C/C=C\C/C=C\C/C=C\CCC(=O)NCCc1ccc(O)c(O)c1,inactive
7,CCCCCCCC/C=C\CCCCCCCC(=O)OC[C@H](CO)OC(C)=O,inactive
8,Cc1nc(SCC(=O)Nc2cc(C)on2)c2c3c(sc2n1)CCCC3,10 µM (active)
9,CC(=O)c1cc(NC(=O)c2ccccc2)c(=O)oc1/C=C/N(C)C,inactive
10,CCOC(=O)c1ccc(Nc2cc(C)nc3nc(C)nn23)cc1,inactive
11,CC(=O)c1sc(NC(=O)c2ccc(C)cc2)nc1C,12.6 µM (active)
12,COCCCN1C(=O)C(=O)/C(=C(/O)c2ccc3c(c2)CC(C)O3)C1c1cccnc1 (stereo not given),8.91 µM (active)
13,O=C(C1=C(O)C(=O)N(c2ncccn2)C1c1cccs1)c1ccco1 (stereo not given),11.2 µM (active)
14,CO[C@@]12[C@@H](COC(N)=O)C3=C(C(=O)C(C)=C(N)C3=O)N1C[C@@H]1N[C@@H]12,inactive
15,COC(=O)c1sc2[nH]c(=S)n(N)c(=O)c2c1C,10 µM (active)
16,COC(=O)CC1c2ccccc2C(Cc2ccc(OC)cc2)=C(C)N1C(=O)OC (stereo not given),inactive
17,CCCC(=O)n1nc(-c2ccccc2)nc1N,inactive
18,CC(C)(C)OC(=O)NCCCCC1=CC2=CC(=O)C(C)(OC(=O)c3cccs3)C(=O)C2=CO1 (stereo not given),inactive
19,Cc1ccc(-c2csc(SCC(=O)Nc3cc(C)on3)n2)cc1,inactive
20,CCN1C(=O)N[C@@H](CCc2ccccc2)C(C(=O)OC)=C1C,inactive
21,O=C(Nc1c(-c2ccccc2)nc2c(Br)cc(Br)cn12)c1ccco1,10 µM (active)
22,CCCCC/C=C\C[C@H](O)/C=C/C=C/C=C/[C@@H](O)CCCC(=O)O,inactive
23,COc1ccc(-c2c(C)cc3oc(=O)cc(-c4ccccc4)c3c2C)cc1OC,inactive

row,SMILES,Potency
1,C=CCOC(=O)NC(c1ccc(F)c(F)c1)C(C(=O)COC)C(=O)OC (stereo not given),inactive
2,COC(=O)C(C(=O)OC)[C@@H](NC=O)c1ccccc1,inactive
3,C[N+](C)(CCCCCC[N+](C)(C)CCCN1C(=O)c2cccc3cccc(c23)C1=O)CCCN1C(=O)c2cccc3cccc(c23)C1=O,10 µM (active)
4,COc1ccc(CC(N)C(=O)NC2C(O)[C@H](n3cnc4c(N(C)C)ncnc43)O[C@@H]2CO)cc1 (stereo not given in full),inactive
5,COC(=O)CSc1nccc(-c2cccs2)n1,inactive
6,C[C@@H]1C(c2ccc(F)cc2)=NN(c2ccc(Br)cc2)[C@H]1C(=O)N1CCOC1=O,inactive
7,O=C(COC(=O)Cn1cnc2ccccc21)Nc1cccc2c1C(=O)c1ccccc1C2=O,inactive
8,C=CC1(C)CC(=O)C2(O)C(C)(O1)C(OC(C)=O)C(O)C1C(C)(C)CCC(O)C12C (stereo not given),inactive
9,C=C(C)C(=O)c1ccc(F)cc1,inactive
10,Cc1ccccc1NC(=O)c1cnn(-c2ccccc2)c1NC(=O)c1ccco1,inactive
11,O=C(COC(=O)c1ccccc1)Nc1ccccc1Sc1ccccc1,inactive
12,CC(=O)c1sc(NC(=O)c2cccc3ccccc23)nc1C,inactive
13,CC1(C)O[C@@H]2C[C@@H]3[C@H]4C[C@@H](F)C5=CC(=O)C=C[C@]5(C)[C@@]4(F)[C@@H](O)C[C@]3(C)[C@]2(C(=O)CO)O1,inactive
14,COC(=O)CCCC1=CC2=CC(=O)C(C)(OC(=O)c3cccs3)C(=O)C2=CN1c1ccc(CO)cc1 (stereo not given),inactive
15,COCCN1C=C2C(=O)C(C)(OC(=O)C3CCCC3)C(=O)C=C2C=C1c1ccsc1 (stereo not given),inactive
16,Nc1nc2c(ncn2[C@@H]2O[C@H](COP(=O)(O)OP(=O)(O)OP(=O)(O)O)[C@@H](O)C2O)c(=O)[nH]1 (stereo not given in full),inactive
17,CC(C)C[C@H](NC(=O)[C@H](O)[C@H](N)Cc1ccccc1)C(=O)O,inactive
18,CCCCC/C=C\C/C=C\CCCCCCCCCC(=O)NCC(=O)O,inactive
19,N#C/C(=C(/O)COc1cccc2ccccc12)c1nc2ccccc2[nH]1,inactive
20,CC(O)[C@@H](N)C(=O)O (stereo not given in full),inactive
21,O=C1CCC[C@@H]2CC(N3CCCCC3)C[C@@H]3CCN1[C@H]23 (stereo not given in full),inactive
22,COC(=O)CCCC1=CC2=CC(=O)C(C)(OC(=O)c3cccs3)C(=O)C2=CN1CC1CC1 (stereo not given),inactive
23,OC[C@H]1O[C@@H](n2cnc3c(NC4CCCC4)ncnc32)[C@H](O)[C@H]1O,inactive

row,SMILES,Potency
1,C=CCC(C)(O)c1ccco1 (stereo not given),inactive
2,O=C1C=C(c2ccccc2)CCC1,inactive
3,COc1cccc(CC(=O)N2CCc3nc(COc4ccccc4)c4c(c3C2)CO[C@@H](C)C4)c1,inactive
4,CCc1ccc(NC2Nc3cc(C)nn3S2)cc1 (stereo not given),inactive
5,N#Cc1c(-c2ccc(Cl)cc2)c2c([nH]c1=S)CCCC2,inactive
6,COc1ccc(-c2nc3c(c4c2C[C@H](c2ccccc2)OC4)CN(C(=O)C2CC2)CC3)c(C)c1,inactive
7,C/C(Nc1ccc2oc(=O)ccc2c1)=C1/C(=O)CC2[C@@H]1C2(C)C (stereo not given in full),inactive
8,N#C/C(=C(/O)COC(=O)COc1ccc(Cl)cc1)c1nc2ccccc2[nH]1,inactive
9,CC(=O)c1sc(N/N=C\c2ccc(C)cc2)nc1C,inactive
10,O=C(c1ccco1)N1CCC2(CC1)CCN(c1ncccn1)CC2,inactive
11,O=C1OCCN1C(=O)[C@H]1[C@H](c2ccc(Cl)cc2)C(c2cccc(Cl)c2)=NN1c1ccc(Br)cc1,inactive
12,CCCCC/C=C\CC1OC1CCCCCCCC(=O)O (stereo not given),inactive
13,COC(=O)c1c(-c2cccs2)csc1NC(=O)CSc1ncnc2sc(C)c(C)c12,28.2 µM (active)
14,COc1ccc(CC(=O)Nc2ccc(C(=O)NC(C)(C)C)cc2)cc1,inactive
15,COC(=O)C1=C(C(=O)OC)[C@@H]2Nc3ccccc3[C@@]23C[C@@H](C(=O)OC)N(S(=O)(=O)c2ccc([N+](=O)[O-])cc2)C3=N1,inactive
16,Cc1cc(NC(=O)COc2ccc(Cl)cc2Cl)n(CCC#N)n1,inactive
17,Cc1cc(C)n(-c2nc(SCC(=O)N3CCCC3)c3c4c(sc3n2)CCCC4)n1,inactive
18,COc1ccc(-c2nc3cnc(Oc4ccccc4)nc3n(Cc3cccs3)c2=O)cc1,8.91 µM (active)
19,O=C(CN1C(=O)c2cccc3cccc(c23)C1=O)N1CCCCC1,inactive
20,COCOc1cc(OC)ccc1C(=O)/C=C/c1ccc([N+](=O)[O-])cc1,inactive
21,CNc1nccc(-c2ccc(Cl)cc2)c1C#N,inactive
22,CCOC(=O)c1c(C)[nH]c(=S)c(C#N)c1-c1ccccc1,12.6 µM (active)
23,CCN(CC)C(=O)c1sc2nc(-c3ccccc3)ccc2c1N,10 µM (active)
